The nature of assay [1]: qHTS assay to identify small molecule agonists of the vitamin D receptor (VDR) signaling pathway - cell viability counter screen (AID 743224). Also: nearly all actives have a fitted effect of over 50% in size. Also: potency is read from the fitted curve at half-maximal effect. The procedure, abridged:
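Cells: VDR-bla, 2,000/well, settled 4 h. Treatment: compounds in DMSO, 16 h, 37C/5% CO2. Readout: CellTiter-Glo luminescence after 30 min RT.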

Assay [2] in a line: qHTS assay to identify small molecule antagonists of the vitamin D receptor (VDR) signaling pathway - cell viability counter screen (AID 743225). Also: nearly all actives have a fitted effect of over 50% in size. Also: potency is read from the fitted curve at half-maximal effect. The procedure, abridged:
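Compounds were pinned onto VDR-bla HEK 293T cells together with 1-alpha,25-dihydroxyvitamin D3 at 3 nM final. After 16 h at 37C and 5% CO2 plus the reporter readout, cell viability was measured by CellTiter-Glo luminescence (30 min, room temperature).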

The nature of assay [3]: qHTS assay to identify small molecule agonists of the NFkB signaling pathway (AID 1159509; active = well fitted curve in the direction sought with a large enough effect in the signal ratio in the repeat runs, not every such curve was filed as active; the % refers to the signal ratio; also: series mostly up to about 61 µM). The procedure, abridged: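 Readout: FRET fluorescence, 405 nm excitation, 460/530 nm emission; beta-lactamase expression disrupts FRET. Cells: ME-180 stably carrying NF-kB-driven bla reporter. Compound exposure 5 hr, 37 C, 5% CO2.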
Assay [4] in a line: qHTS assay to identify small molecule agonists of the NFkB signaling pathway - cell viability counter screen (AID 1159515; calls by dose curve; also: nearly all actives have a fitted effect of over 55% in size; also: potency is read from the fitted curve at half-maximal effect). In short, it runs like this: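 Cells are seeded (2,000 NFkB-bla ME-180 per well), rested overnight, and dosed with DMSO-dissolved compounds for 5 hr at 37 C. Viability is then read by CellTiter-Glo luminescence after 30 min at room temperature.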
The nature of assay [5]: qHTS assay to identify small molecule agonists of the endoplasmic reticulum stress response signaling pathway (AID 1159516; active = well fitted activation curve with a large enough effect in the signal ratio in the repeat runs, not every such curve was filed as active; the % refers to the signal ratio). The procedure, abridged: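 Cells are seeded at 1,500 per well and incubated overnight. Compounds in DMSO are added for 5 hr at 37 C, then beta-lactamase FRET substrate for 2 hr at room temperature, and fluorescence at 460 and 530 nm is measured.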
A short description of assay [6]: qHTS assay to identify small molecule agonists of the endoplasmic reticulum stress response signaling pathway - cell viability counter screen (AID 1159517; calls by dose curve;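 also: HeLa cells carrying an ER stress response element beta-lactamase reporter; series mostly up to about 61 µM; nearly all actives have a fitted effect of over 50% in size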). In short, it runs like this:
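Cytotoxicity of test compounds toward ESRE-bla HeLa cells was assessed after 5 hr exposure. The luminescent CellTiter-Glo signal was measured 30 min after reagent addition.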

Assay [7] in a line: qHTS assay to identify small molecule antagonists of the retinoid-related orphan receptor gamma (ROR-gamma) signaling pathway - cell viability counter screen (AID 1159520). Also: nearly all actives have a fitted effect of over 50% in size. In short, it runs like this: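 Tet-on ROR gamma CHO cells (1,000/well) were plated 4 hr, given compounds in DMSO for 2 hr at 37 C, then induced with 1 uM final doxycycline for 16 hr. Viability was read as ATP by CellTiter-Glo luminescence after 30 min.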

The target in assay [8] is Nuclear receptor ROR-gamma (Homo sapiens) (UniProt P51449). Description: qHTS assay to identify small molecule antagonists of the retinoid-related orphan receptor gamma (ROR-gamma) signaling pathway (AID 1159521; also: nearly all actives have a fitted effect of over 50% in size; also: potency is read from the fitted curve at half-maximal effect). The procedure, abridged:
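Test compounds were applied to Tet-on RORγ CHO cells 2 h ahead of doxycycline hyclate (1 uM final). Luciferase reporter activity was quantified by luminescence after 16 h at 37 C and 5% CO2.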

A short description of assay [9]: qHTS assay to identify small molecule agonists of the AP-1 signaling pathway - cell viability counter screen (AID 1159525; calls by dose curve; also: nearly all actives have a fitted effect of over 55% in size). In short, it runs like this: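 Each titration point was normalised to DMSO and tetra n-octyl ammonium bromide controls. The read was Cell Titer Glo luminescence after 30 min at RT, following 5 h compound exposure of ME-180 AP-1-bla cells at 37 °C.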

Assay [10] can be described thus: qHTS assay to identify small molecule agonists of the RXR signaling pathway - cell viability counter screen (AID 1159529). Also: nearly all actives have a fitted effect of over 50% in size. Also: potency is read from the fitted curve at half-maximal effect. The procedure, abridged:
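Compounds dissolved in DMSO were pinned onto HEK 293T cells carrying a beta-lactamase reporter under RXR-alpha control and incubated 16 hr. Cytotoxicity was then quantified by CellTiter-Glo luminescence.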

Assay [11] is described as follows: qHTS assay to identify small molecule antagonists of the retinoid acid receptor (RAR) signaling pathway - cell viability counter screen (AID 1159551). Also: nearly all actives have a fitted effect of over 35% in size. The procedure, abridged:
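Cells (C3RL4) are plated, incubated overnight, dosed with compound in DMSO, then given retinol at 1 uM final. After 6 h at 37 C, CellTiter-Glo is added and luminescence read following 30 min at room temperature.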

Assay [12] can be described thus: qHTS assay to identify small molecule antagonists of the estrogen related receptor (ERR) signaling pathway - cell viability counter screen (AID 1224818). Also: series mostly up to about 46 µM. In short, it runs like this:
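ERR cells, 2,000/well; 6 h settle at 37 C/5% CO2; compound pin transfer (DMSO); 17.5 h at 37 C; CellTiter-Fluor, 30 min, fluorescence read.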

A short description of assay [13]: qHTS assay to identify small molecule antagonists of the estrogen related receptor signaling pathway with the pleiotropic PPARgamma coactivator (PGC) cell viability counter screen (AID 1224822;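 also: series mostly up to about 46 µM; viability read after 17.5 h compound exposure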). The procedure, abridged: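 Multiplexed viability counter screen run in PGC/ERR cells treated with compounds for 17.5 h at 37 C; live-cell protease signal measured by CellTiter-Fluor fluorescence.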

A short description of assay [14]: qHTS assay to identify small molecule agonists of the AP-1 signaling pathway (AID 1159526; calls by dose curve).
Assay [15] has as its target Retinoic acid receptor RXR-alpha (Homo sapiens) (UniProt P19793). The assay is described as follows: qHTS assay to identify small molecule agonists of the RXR signaling pathway (AID 1159527; calls by dose curve; also: nearly all actives have a fitted effect of over 35% in size; also: potency is read from the fitted curve at half-maximal effect). In short, it runs like this:
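Using 9-cis retinoic acid as the reference agonist, chemicals were tested in HEK 293T cells […] for 16 hr; substrate loading lasted 2 hr at room temperature.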

Assay [16] can be described thus: qHTS assay to identify small molecule antagonists of the retinoic acid receptor (RAR) signaling pathway (AID 1159552; also: nearly all actives have a fitted effect of over 50% in size). In short, it runs like this:
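Test chemicals and DMSO controls were pin-transferred onto C3RL4 cells a day after seeding; retinol (1 uM final) followed at once. Luminescent reporter output was quantified after 6 hr of co-incubation and 30 min with detection reagent.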

Assay [17] in a line: qHTS assay to identify small molecule agonists of the retinoic acid receptor (RAR) signaling pathway (AID 1159553). The procedure, abridged: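 Seed C3RL4 reporter cells at 1,000 per well and incubate overnight at 37 C. Add compounds in DMSO, incubate 6 hr. Add luciferase reagent, wait 30 min at room temperature, read luminescence.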

Where “and” joins values, the source holds several entries; their conditions need not be identical. Identical values can stand only once. Results filed as inconclusive are left out. A structure can be active in one record and inactive in another. Calls of active or inactive are those of the source. Unless noted, calls follow the shape of the dose curve; as a rule, active = well fitted curve in the direction sought with a large enough effect in the repeat runs; inconclusive = weak or mixed curves; inactive = no such curve, though single readings can be large; an effect the other way counts as inactive or inconclusive.

Sequence of Retinoic acid receptor RXR-alpha (Homo sapiens) (P19793 whole entry, looked up): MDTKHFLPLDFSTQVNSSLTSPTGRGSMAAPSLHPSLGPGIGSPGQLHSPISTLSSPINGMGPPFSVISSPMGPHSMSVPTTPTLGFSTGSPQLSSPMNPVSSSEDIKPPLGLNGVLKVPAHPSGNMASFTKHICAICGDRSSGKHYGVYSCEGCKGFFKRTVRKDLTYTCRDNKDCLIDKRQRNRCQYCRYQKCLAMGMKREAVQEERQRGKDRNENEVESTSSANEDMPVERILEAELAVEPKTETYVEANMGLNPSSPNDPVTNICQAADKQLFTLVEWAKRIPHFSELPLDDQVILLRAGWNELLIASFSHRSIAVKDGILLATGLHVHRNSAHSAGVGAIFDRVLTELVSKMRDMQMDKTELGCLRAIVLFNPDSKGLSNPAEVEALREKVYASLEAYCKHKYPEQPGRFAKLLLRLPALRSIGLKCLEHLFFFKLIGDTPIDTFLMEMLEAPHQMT

As for `CN(C)CCC=C1c2ccccc2CCc2ccccc21`, the Potency is 49 µM (active) and 21.9 µM (active) in assay [1]; 21.9 µM (active) and 49 µM (active) and inactive in [2]; 30.6 µM (active) and inactive in [8]; 12.3 µM (active) and 15.5 µM (active) and 13.4 µM (active) in assay [10]. For the same molecule, in assay [3], the call was inactive. Moreover, the Potency entry in [4], in assay [5], in assay [6], in assay [7], in assay [9] and in assay [11] was “inactive” in each case. Further, the Potency result in assay [12] and in assay [13] was “inactive” each time.

`c1ccncc1`: the Potency entry in assay [1], in assay [2], in assay [4], in [5], in assay [6] and in assay [8] was “inactive” in each case. Moreover, the Potency result in assay [9], in assay [15], in assay [10], in assay [11] and in assay [16] was “inactive” in each case. For the same molecule, the molecule was called inactive in assay [3] and in assay [14].

As for `O=C(O)c1ccccc1Nc1cccc(C(F)(F)F)c1`, the Potency result in [1], in assay [2], in assay [4], in assay [5], in assay [6] and in [7] was “inactive” each time. For the same molecule, the Potency entry in assay [8], in assay [9], in [10], in assay [11], in assay [16] and in [17] was “inactive” throughout. The result in assay [3] and in assay [14] was inactive.

As to `CC(C)(C)NC(=O)[C@H]1CC[C@H]2[C@@H]3CC[C@H]4NC(=O)C=C[C@]4(C)[C@H]3CC[C@]12C`, the Potency entry in [1], in assay [2], in assay [4], in assay [5], in [6] and in assay [7] was “inactive” each time. The Potency result in [8], in assay [9], in assay [10], in [11], in assay [16] and in assay [17] was “inactive” each time. For the same molecule, the result in assay [3] and in [14] was inactive.

For the molecule `Cc1cc2nc3c(=O)[nH]c(=O)nc-3n(C[C@H](O)[C@H](O)[C@H](O)CO)c2cc1C`, the Potency result in assay [1], in assay [2], in assay [4], in assay [5], in [6] and in assay [7] was “inactive” throughout. Further, the Potency entry in assay [8], in assay [9], in assay [10], in assay [11] and in [16] was “inactive” in each case. The molecule was classed as inactive in assay [3] and in assay [14].

As to `Nc1ccc(Nc2ccccc2)cc1`, the Potency result in assay [1], in assay [2], in assay [4], in [5], in assay [6] and in assay [7] was “inactive” throughout. Besides, the Potency result in assay [9], in assay [10], in assay [11], in assay [16] and in assay [17] was “inactive” throughout. Also, in assay [3], the molecule was classed as inactive. Besides, the Potency entry in assay [8] was “inactive and 27.3 µM (active)”.

As for `CCOCCOCCO`, the Potency entry in assay [1], in assay [2], in assay [4], in assay [5], in assay [6] and in assay [7] was “inactive” throughout. Besides, the Potency entry in assay [8], in assay [9], in assay [15], in assay [10] and in assay [11] was “inactive” in each case. For the same molecule, the result in assay [3] and in assay [14] was inactive.

For the molecule `Cc1ccc(C)c(O)c1C`, the Potency entry in [1], in assay [4], in assay [5], in assay [6], in [7] and in assay [8] was “inactive” throughout. The Potency result in [9], in assay [10], in assay [11] and in [16] was “inactive” in each case. Further, the molecule was classed as inactive in [3] and in assay [14].

As for `CCCCCCCCCCCO`, the Potency entry in assay [1] is “inactive and 49 µM (active)”; in [4] it was “inactive and 49 µM (active)”; in assay [15], “inactive and 3.89 µM (active)”. For the same molecule, the outcome in [3] and in [14] was inactive. Besides, the Potency result in [5], in assay [6], in assay [8], in [9], in assay [10] and in assay [11] was “inactive” each time. Besides, the Potency result in assay [16] and in [17] was “inactive” each time.

`O=C(COc1ccc(Cl)cc1)N1CCN(Cc2ccc3c(c2)OCO3)CC1`: the Potency entry in [1], in [2], in assay [4], in [5], in assay [6] and in assay [7] was “inactive” in each case. The Potency entry in assay [8], in assay [9], in [10] and in [11] was “inactive” throughout. Also, the molecule was classed as inactive in assay [3] and in assay [14].

The values are drawn from PubChem BioAssay (Tox21).
